Screening data from PubChem.
Rows were chosen to be rich in hits. Some 18% of all compounds tested hit in one or more screens of this group.
TDP1 cell noCPT = qHTS for Inhibitors of human tyrosyl-DNA phosphodiesterase 1 (TDP1): qHTS in cells in absence of CPT; hit rate 15% among 420,000; Potency, µM (series often up to 46.2 µM), actives largely listed as inhibitors; DT40 Tdp1-/- hTDP1 cells, no CPT, ATP luminescence, 48 h; AID 686978, 2013; note: nearly all actives have a fitted effect of over 55% in size
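Chicken DT40 Tdp1-/- cells stably complemented with human TDP1 were seeded at 400 cells/well with DMSO in place of 20 nM camptothecin. After compound pinning, cells grew at least 48 hr at 37 °C; viability read by CellTiter-Glo luminescence.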
TGFb inhibitor = TGF-b pathway inhibition | hit rate 1.2% among 410,000 | HepG2 CAGA-GFP TGF-b/SMAD3 reporter, GFP fluorescence, 18 h; TGF-beta stimulated, 500 pg/mL final | Potency, µM (highest dose often 46.1 µM), actives largely listed as inhibitors; note: nearly all actives have a fitted effect of over 65% in size
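Read-out: total well GFP (ex488/em500-530) summed from mean per-cell fluorescence. Cells: HEPG2 CAGA-GFP, 1% FBS DMEM, 18 h at 37 degrees C with 500 pg/mL final TGF-beta. Unstimulated wells served as the full-inhibition control; stimulated DMSO wells = 0%.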
IL-1B inflam inh = blocks inflammasome-driven IL-1 beta release; THP-1 LPS/ATP IL-1B secretion, AlphaLISA, 16 h; hits give low values; activity change, % at 57.5 µM; hit rate 4.7% among 360,000; in the data active = activity change below about -50%; inconclusive = mostly about -30% to -49%
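THP-1 cells pretreated 1 hr with compounds (up to 57.5 uM final), then stimulated with LPS (250 ng/mL final) plus ATP (1.25 mM final); secreted IL-1B measured by AlphaLISA after 16 hr, decreased signal indicating inhibition.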
TDP1 cell CPT = DT40-hTDP1 cell growth loss with CPT | chicken DT40 Tdp1-/-;hTDP1 cells + 20 nM CPT, ATP luminescence, 48 h | AID 686979 | hit rate 12% among 420,000 | Potency, µM (titrated, usually from 46.2 µM), hits mostly inhibitors; note: nearly all actives have a fitted effect of over 55% in size
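Chicken DT40 Tdp1-/- cells complemented with human TDP1, 400 cells/well, exposed to compounds plus 20 nM camptothecin for at least 48 h at 37 C; viability read as ATP content by CellTiter-Glo luminescence.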
TDP1 inh = TDP1 (human) enzyme inhibition. Potency, µM (top dose mostly 130 µM), hits mostly inhibitors. hit rate 0.28% among 350,000. recombinant TDP1, AlphaScreen DNA substrate cleavage; note: nearly all actives have a fitted effect of over 40% in size
Target sequence (Q9NUW8 whole entry, looked up): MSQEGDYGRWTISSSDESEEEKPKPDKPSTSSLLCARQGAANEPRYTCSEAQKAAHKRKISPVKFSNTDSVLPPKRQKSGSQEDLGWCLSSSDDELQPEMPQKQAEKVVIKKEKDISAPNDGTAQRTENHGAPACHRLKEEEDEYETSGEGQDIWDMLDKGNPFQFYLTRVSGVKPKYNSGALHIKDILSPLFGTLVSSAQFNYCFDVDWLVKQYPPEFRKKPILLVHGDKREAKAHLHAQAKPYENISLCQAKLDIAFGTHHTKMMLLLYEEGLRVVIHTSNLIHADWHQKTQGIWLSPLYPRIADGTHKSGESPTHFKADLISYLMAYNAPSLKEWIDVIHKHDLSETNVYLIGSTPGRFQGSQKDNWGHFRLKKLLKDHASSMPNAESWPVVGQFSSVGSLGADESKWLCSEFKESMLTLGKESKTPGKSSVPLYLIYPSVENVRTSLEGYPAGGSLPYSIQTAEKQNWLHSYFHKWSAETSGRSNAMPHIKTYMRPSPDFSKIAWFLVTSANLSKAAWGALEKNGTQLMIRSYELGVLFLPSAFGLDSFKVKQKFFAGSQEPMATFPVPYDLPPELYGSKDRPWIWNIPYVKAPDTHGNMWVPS
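Enzyme-compound mixtures sat 15 min at room temperature, followed by a 5 min reaction with 15 nM final substrate and 10 min with AlphaScreen beads. Recombinant human Tdp1 was used at 1 nM final.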
HepG2 tox = counter-screen for TGF-b inhibitors: cytotoxicity in HepG2 cells; HepG2 CAGA-GFP viability, ATP luminescence, 18 h; hit rate 0.76% among 410,000; AID 588856; Potency, µM (top dose mostly 46.1 µM), actives largely listed as cytotoxic
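CellTiter-Glo luminescence gave cytotoxicity after 18 hours at 37 degrees C. The cells were HepG2 CAGA-GFP in 1% FBS DMEM, stimulated with 500 pg/mL TGF-beta after compound addition. %Activity was normalised to no-cell wells (complete cell-killing) and DMSO (no toxicity), and curves were fitted and classified.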
Numbers stand for hits. Unless noted, calls come from the whole dose curve; as a rule, active = well fitted curve in the direction sought with a large enough effect; inconclusive = small, poorly fitted or top-dose-only effect, or another doubt; inactive = no such curve, though single readings can be large; an effect the other way counts as inactive or inconclusive.

Nc1cc(Cl)ccc1Oc1ccc2ccccc2c1 was read as TDP1 cell noCPT inactive, TGFb inhibitor inconclusive, IL-1B inflam inh inactive, TDP1 cell CPT inactive, TDP1 inh inactive and HepG2 tox inactive.
For O=C(CCCOc1ccccc1)Nc1ccc(S(=O)(=O)Nc2ccccn2)cc1 the results were TDP1 cell noCPT inactive, TGFb inhibitor inactive, IL-1B inflam inh inactive, TDP1 cell CPT inactive, TDP1 inh inactive and HepG2 tox inactive.
For O=C(CNC(c1ccccc1)c1ccccc1)Nc1c(F)cccc1F the results were TDP1 cell noCPT 16µM, TGFb inhibitor inactive, IL-1B inflam inh inactive, TDP1 cell CPT inconclusive, TDP1 inh inactive and HepG2 tox inactive.
O=C(Cn1ncc2c3ccccc3n(Cc3ccccc3F)c2c1=O)NC1CCCCCC1 was read as TDP1 cell noCPT 15µM, TGFb inhibitor inactive, TDP1 cell CPT 7.3µM, TDP1 inh inactive and HepG2 tox inactive.
Screening COC(=O)C(CC(C)C)NC(=O)C(Cc1ccccc1)NC(=O)C1CCCN1C(=O)OC(C)(C)C (stereo not drawn) returned TDP1 cell noCPT inactive, TGFb inhibitor inactive, IL-1B inflam inh -70.5, TDP1 cell CPT inactive, TDP1 inh inactive and HepG2 tox inactive.
O=C(COC(=O)C1CCCCC1)Nc1cccc(Br)c1 was read as TDP1 cell noCPT inactive, TGFb inhibitor inactive, IL-1B inflam inh inactive, TDP1 cell CPT inactive, TDP1 inh inactive and HepG2 tox inactive.
Screening O=[N+]([O-])c1cccc(C=NNc2ccc3ccccc3n2)c1O returned TDP1 cell noCPT 5.8µM, TGFb inhibitor inconclusive, IL-1B inflam inh inactive, TDP1 cell CPT 5.17µM and HepG2 tox inactive.
For COc1ccc(-n2cc(CNCC3CCOCC3)c(-c3cccc(F)c3)n2)cc1 the results were TDP1 cell noCPT 16µM, TGFb inhibitor inconclusive, IL-1B inflam inh -56, TDP1 cell CPT inconclusive, TDP1 inh inactive and HepG2 tox inactive.
Screening CNC(=O)N(O)C1N(/N=C/c2ccccc2O)C(=S)SC1(C)C (stereo not drawn) returned TDP1 cell noCPT 2.06µM, TGFb inhibitor inactive, IL-1B inflam inh inactive, TDP1 cell CPT 5.17µM, TDP1 inh inactive and HepG2 tox inactive.
For COc1ccc(-c2ccc(C#N)c(SCC(=O)Nc3sc4c(c3C#N)CCC4)n2)cc1OC the results were TDP1 cell noCPT 14.6µM, TGFb inhibitor inactive, IL-1B inflam inh inactive, TDP1 cell CPT 23.1µM, TDP1 inh inactive and HepG2 tox inactive.
`CCCN(c1ccccc1F)S(=O)(=O)c1c[nH]c(C(=O)OC)c1` gave TDP1 cell noCPT inactive, TGFb inhibitor inactive, IL-1B inflam inh inactive, TDP1 cell CPT inactive, TDP1 inh inactive and HepG2 tox inactive.
For CC1C(=O)N2CCCc3cc(S(=O)(=O)N(C)CCC#N)cc1c32 (stereo not drawn) the results were TDP1 cell noCPT inactive, TGFb inhibitor inactive, IL-1B inflam inh inactive, TDP1 cell CPT inactive, TDP1 inh inactive and HepG2 tox inactive.
Screening Cc1cccc(C)c1NC(=O)CN(C)C(=O)c1ccccc1Cc1ccccc1 returned TDP1 cell noCPT inconclusive, TGFb inhibitor inactive, IL-1B inflam inh inactive, TDP1 cell CPT inconclusive, TDP1 inh inactive and HepG2 tox inactive.
`Cc1oc2cc3oc(=O)c(CCC(=O)NCCc4ccccc4F)c(C)c3cc2c1C` gave TDP1 cell noCPT 23.1µM, TGFb inhibitor inconclusive, TDP1 cell CPT 23.1µM, TDP1 inh inactive and HepG2 tox inactive.
`COc1ccc(-c2cc(C(=O)Nc3cccc(C(C)=O)c3)no2)cc1` gave TDP1 cell noCPT inactive, TGFb inhibitor inactive, IL-1B inflam inh inactive, TDP1 cell CPT inactive, TDP1 inh inactive and HepG2 tox inactive.
Screening O=C1CCC(C(=O)OCC(=O)N2N=C3/C(=C/c4ccccc4)CCCC3C2c2ccccc2)N1 (stereo not drawn) returned TDP1 cell noCPT 23µM, TGFb inhibitor inconclusive, IL-1B inflam inh inactive, TDP1 cell CPT inconclusive, TDP1 inh inactive and HepG2 tox inactive.
For OCCNc1nc2nonc2nc1NCCO the results were TDP1 cell noCPT inactive, TGFb inhibitor inconclusive, IL-1B inflam inh inactive, TDP1 cell CPT inactive, TDP1 inh inactive and HepG2 tox inactive.
Screening CCOC(=O)c1c(NC(=O)CN2C(=O)NC(C)(c3ccc(Cl)cc3)C2=O)sc(C(=O)NC)c1C (stereo not drawn) returned TDP1 cell noCPT 12µM, TGFb inhibitor inactive, IL-1B inflam inh inactive, TDP1 cell CPT 23µM, TDP1 inh inactive and HepG2 tox inactive.
For COc1ccc(OC)c(CCNc2ncnc3onc(C)c23)c1 the results were TDP1 cell noCPT 5.2µM, TGFb inhibitor inactive, TDP1 cell CPT 7.3µM, TDP1 inh inactive and HepG2 tox inactive.
CCC(CC)C(=O)Nc1cc(-c2cn3cccnc3n2)ccc1OC was read as TDP1 cell noCPT inactive, TGFb inhibitor inactive, TDP1 cell CPT inactive, TDP1 inh inactive and HepG2 tox inactive.
COc1ccccc1Nc1nc(NCCO)c2ccccc2n1 was read as TDP1 inh inactive.
`COc1cc2nc(N3CCCN(C)CC3)nc(NC3CCNCC3)c2cc1OC` gave TDP1 cell noCPT 13µM and TDP1 cell CPT 11µM.
CC(C)(C)OC(=O)[C@H](Cc1ccccc1)NC(=O)c1[nH]cnc1C(=O)Nc1ccccc1F was read as TDP1 cell noCPT 15µM, TGFb inhibitor inconclusive, IL-1B inflam inh inconclusive, TDP1 cell CPT 18µM and HepG2 tox 11µM.
Screening O=C(Nc1cccc(C(=O)N2CCCC2)c1)C1CC1 returned TDP1 cell noCPT inactive, TGFb inhibitor inactive, IL-1B inflam inh inactive, TDP1 cell CPT inactive and HepG2 tox inactive.
For Cc1nc(SCC(=O)NC2CC2)c2c(C)c(C)sc2n1 the results were TDP1 cell noCPT inconclusive, TGFb inhibitor inactive, IL-1B inflam inh inactive, TDP1 cell CPT inconclusive, TDP1 inh inactive and HepG2 tox inactive.
Screening Cc1nnc(NC(=O)CCS(=O)(=O)Cc2ccccc2)s1 returned TDP1 cell noCPT inconclusive, TGFb inhibitor inactive, IL-1B inflam inh inactive, TDP1 cell CPT 10.3µM, TDP1 inh inactive and HepG2 tox inactive.
For CCOc1ccccc1N(C)C(=O)c1sc2nc3n(c(=O)c2c1C)CCCC3 the results were TDP1 cell noCPT inconclusive, TGFb inhibitor inactive, TDP1 cell CPT inconclusive, TDP1 inh inactive and HepG2 tox inactive.
`COc1ccc(-c2nc(Cn3c(SCc4ccc(F)cc4)nc4cccnc43)c(C)o2)cc1` gave TDP1 cell noCPT 2.59µM, TGFb inhibitor inconclusive, TDP1 cell CPT 2.91µM, TDP1 inh inactive and HepG2 tox inactive.
